The source of these data is PubChem BioAssay.

Assay [1] can be described thus: binders of probe aFSTL3 on microarray, primary screen, stem cell growth factor project, biochemical, small-molecule microarray, fluorescence 635/667 (AID 1064).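 Further: measures binding of the biotinylated anti-FSTL3 antibody to printed compounds.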 The note with it: higher = more signal.
Assay [2] can be described thus: binders from COS7 lysate, DM2A8 probe, primary screen, torsin A project, cell lysate, small-molecule microarray, fluorescence 635/667 (AID 1065). The note with it: higher = more signal, COS7 lysate expressing mutant human TOR1A.
Assay [3] is described as follows: binders of probe aFGF2 on microarray, primary screen, stem cell growth factor project, biochemical, small-molecule microarray, fluorescence 635/667 (AID 1067).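 Further: measures binding of biotinylated aFGF2 protein to printed compounds on slides; z-score merges feature fluorescence and signal-to-noise across triplicate slides.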 The note with it: higher = more signal.
Assay [4] is described as follows: binders of probe aFGF10 on microarray, primary screen, stem cell growth factor project, biochemical, small-molecule microarray, fluorescence 635/667 (AID 1071).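 Further: score merges 667 nm spot intensity and signal to noise from triplicate slides.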 Particulars: higher = more signal.
In assay [5] the target is Neurogenic locus notch homolog protein 2 (Homo sapiens) (UniProt Q04721). Kind of assay: Notch2 binders on small-molecule microarrays, primary screen, biochemical, small-molecule microarray, 635 nm fluorescence, stem cell growth factors (AID 1073). Particulars: Notch2 binding, higher = more signal.
In assay [6] the target is Pro-neuregulin-1, membrane-bound isoform (Homo sapiens) (UniProt Q02297). Kind of assay: NRG1 binders on small-molecule microarrays, primary screen, psychiatric disease protein project, biochemical, small-molecule microarray, fluorescence 635/667 (AID 1075).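 Further: score combines 667 nm spot fluorescence with signal to noise.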 Particulars: NRG1 binding, 635 nm fluorescence, higher = more signal.
Chain of Pro-neuregulin-1, membrane-bound isoform (Homo sapiens) (Q02297 whole entry, looked up, the tested form may be a part, canonical isoform): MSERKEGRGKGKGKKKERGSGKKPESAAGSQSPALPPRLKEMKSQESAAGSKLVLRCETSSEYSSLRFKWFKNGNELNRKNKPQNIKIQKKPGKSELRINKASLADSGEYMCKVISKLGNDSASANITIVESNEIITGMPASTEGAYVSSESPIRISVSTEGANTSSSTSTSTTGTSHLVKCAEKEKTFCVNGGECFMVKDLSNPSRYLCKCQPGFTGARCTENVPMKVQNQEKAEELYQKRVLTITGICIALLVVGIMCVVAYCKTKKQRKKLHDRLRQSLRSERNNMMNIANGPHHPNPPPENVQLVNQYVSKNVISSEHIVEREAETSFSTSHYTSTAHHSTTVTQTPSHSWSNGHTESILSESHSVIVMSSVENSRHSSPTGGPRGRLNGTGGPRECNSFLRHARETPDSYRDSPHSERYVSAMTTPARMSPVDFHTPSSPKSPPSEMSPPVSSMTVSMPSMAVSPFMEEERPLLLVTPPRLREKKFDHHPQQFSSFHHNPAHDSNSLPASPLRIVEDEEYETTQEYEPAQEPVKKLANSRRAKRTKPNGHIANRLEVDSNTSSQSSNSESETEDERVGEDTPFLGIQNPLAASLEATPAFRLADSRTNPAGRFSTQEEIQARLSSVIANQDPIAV
The subject of assay [7] is Neuregulin-1 EGF-like domain. Kind of assay: binders of neuregulin-1 EGF-like domain, primary screen, biochemical, small-molecule microarray, 635 nm fluorescence (AID 1081).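 Further: binding of the protein to compounds printed on small-molecule microarray slides.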 The note with it: small-molecule microarray binding, higher = more signal.
A short description of assay [8]: FRG1 promoter luciferase signal modulators, primary screen, FRG1 inhibition for FSHD, cell-based, C2C12 myotubes, firefly/Renilla luciferase, luminescence (AID 1084). Particulars: higher = more signal, called active from +8 up or from −8 down.
Assay [9] is described as follows: binders of probe aFST on microarray, primary screen, stem cell growth factor project, biochemical, small-molecule microarray, fluorescence 635/667 (AID 1086).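 Further: score merges 667 nm fluorescence with signal-to-noise of each printed compound spot.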 The note with it: higher = more signal.
The nature of assay [10]: binders of probe aHhip on microarray, primary screen, stem cell growth factor project, biochemical, small-molecule microarray, fluorescence 635/667 (AID 1087).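 Further: score merges spot fluorescence at 667nm with spot signal to noise ratio.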 Particulars: higher = more signal.
The subject of assay [11] is PRMT1 (protein arginine N-methyltransferase 1). Kind of assay: PRMT1 binders on small-molecule microarrays, primary screen, biochemical, small-molecule microarray, 635 nm fluorescence (AID 1088).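 Further: binding of Prmt1 protein to compounds spotted on small-molecule microarray slides.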 The note with it: small-molecule microarray binding, higher = more signal.
The nature of assay [12]: yeast growth modulation, basal conditions, primary screen, YJM789 clinical isolate, OD600, 24 h (AID 1089).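 Further: growth of clinical yeast isolate S. cerevisiae YJM 789 seeded 1000 cells per well; test concentration not given here.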 The note with it: S. cerevisiae YJM789 growth, higher = more signal, called active from +8 up or from −8 down.
Assay [13] is described as follows: fission yeast growth modulation, primary screen, strain 972, OD600, 24 h, no modulator (AID 1090).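 Further: basal condition with compound alone and no growth modifier present; test concentration not given here.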 Particulars: S. pombe 972 growth, higher = more signal, called active from +8 up or from −8 down.
Assay [14] is described as follows: S. cerevisiae growth modulation with rapamycin, primary screen, strain BY4716, OD600, 96 h (AID 1091). Further: test concentration not given here. Particulars: higher = more signal, called active from +8 up or from −8 down.
In assay [15] the target is Torsin-1A-interacting protein 2 (Homo sapiens) (UniProt Q8NFQ8). Kind of assay: LULL1 binders on small-molecule microarray, primary screen, cell lysate, human LULL1 lysate, 635/667 nm fluorescence (AID 1092).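 Further: probe is lysate of COS7 cells overexpressing human LULL1; score merges per-feature 667 nm fluorescence with signal-to-noise.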 Particulars: hLULL1 lysate binding, 635 nm fluorescence, higher = more signal.
Chain of Torsin-1A-interacting protein 2 (Homo sapiens) (Q8NFQ8 whole entry, looked up): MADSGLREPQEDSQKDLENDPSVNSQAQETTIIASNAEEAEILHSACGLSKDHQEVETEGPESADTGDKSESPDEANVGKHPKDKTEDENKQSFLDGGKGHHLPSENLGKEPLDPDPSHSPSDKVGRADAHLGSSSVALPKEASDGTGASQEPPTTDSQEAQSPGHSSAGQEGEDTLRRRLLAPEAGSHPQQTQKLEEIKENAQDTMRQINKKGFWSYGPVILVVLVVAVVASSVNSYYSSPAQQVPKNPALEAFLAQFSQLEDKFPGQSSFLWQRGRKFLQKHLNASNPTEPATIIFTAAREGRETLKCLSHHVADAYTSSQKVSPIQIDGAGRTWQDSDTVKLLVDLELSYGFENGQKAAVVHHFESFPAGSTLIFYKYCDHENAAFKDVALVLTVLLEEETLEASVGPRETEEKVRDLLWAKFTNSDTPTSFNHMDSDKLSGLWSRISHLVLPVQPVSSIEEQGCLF
A short description of assay [16]: E. coli growth modulation, two-sided OD650, primary screen, E. coli filamentation project, strain DRC41, 24 h (AID 1093).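 Further: MC1000 strain lacking acrAB efflux and sulA so SOS filamentation is blocked; test concentration not given here.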 The note with it: OD650, 24 h, higher = more signal, called active from +8 up or from −8 down.
Assay [17] can be described thus: small-molecule microarray binders of probe aLefty2, primary screen, biochemical, biotinylated probe, 635/667 nm fluorescence (AID 1094).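 Further: score merges spot fluorescence near 667 nm with spot signal-to-noise ratio.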 Particulars: higher = more signal.
Assay [18] has as its system Noggin (protein binding on small-molecule microarray). Nature of the assay: Noggin binders on small-molecule microarray, primary screen, biochemical, 635/667 nm fluorescence (AID 1095).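 Further: score merges 667 nm feature fluorescence with signal to noise over triplicate slides.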 Particulars: 635 nm fluorescence, higher = more signal.
The target of assay [19] is Neurogenic locus notch homolog protein 3 (Homo sapiens) (UniProt Q9UM47). Kind of assay: NOTCH3 binders on small-molecule microarray, primary screen, biochemical, 635/667 nm fluorescence (AID 1096). Particulars: NOTCH3 binding, 635 nm fluorescence, higher = more signal.
Chain of Neurogenic locus notch homolog protein 3 (Homo sapiens) (Q9UM47 whole entry, looked up): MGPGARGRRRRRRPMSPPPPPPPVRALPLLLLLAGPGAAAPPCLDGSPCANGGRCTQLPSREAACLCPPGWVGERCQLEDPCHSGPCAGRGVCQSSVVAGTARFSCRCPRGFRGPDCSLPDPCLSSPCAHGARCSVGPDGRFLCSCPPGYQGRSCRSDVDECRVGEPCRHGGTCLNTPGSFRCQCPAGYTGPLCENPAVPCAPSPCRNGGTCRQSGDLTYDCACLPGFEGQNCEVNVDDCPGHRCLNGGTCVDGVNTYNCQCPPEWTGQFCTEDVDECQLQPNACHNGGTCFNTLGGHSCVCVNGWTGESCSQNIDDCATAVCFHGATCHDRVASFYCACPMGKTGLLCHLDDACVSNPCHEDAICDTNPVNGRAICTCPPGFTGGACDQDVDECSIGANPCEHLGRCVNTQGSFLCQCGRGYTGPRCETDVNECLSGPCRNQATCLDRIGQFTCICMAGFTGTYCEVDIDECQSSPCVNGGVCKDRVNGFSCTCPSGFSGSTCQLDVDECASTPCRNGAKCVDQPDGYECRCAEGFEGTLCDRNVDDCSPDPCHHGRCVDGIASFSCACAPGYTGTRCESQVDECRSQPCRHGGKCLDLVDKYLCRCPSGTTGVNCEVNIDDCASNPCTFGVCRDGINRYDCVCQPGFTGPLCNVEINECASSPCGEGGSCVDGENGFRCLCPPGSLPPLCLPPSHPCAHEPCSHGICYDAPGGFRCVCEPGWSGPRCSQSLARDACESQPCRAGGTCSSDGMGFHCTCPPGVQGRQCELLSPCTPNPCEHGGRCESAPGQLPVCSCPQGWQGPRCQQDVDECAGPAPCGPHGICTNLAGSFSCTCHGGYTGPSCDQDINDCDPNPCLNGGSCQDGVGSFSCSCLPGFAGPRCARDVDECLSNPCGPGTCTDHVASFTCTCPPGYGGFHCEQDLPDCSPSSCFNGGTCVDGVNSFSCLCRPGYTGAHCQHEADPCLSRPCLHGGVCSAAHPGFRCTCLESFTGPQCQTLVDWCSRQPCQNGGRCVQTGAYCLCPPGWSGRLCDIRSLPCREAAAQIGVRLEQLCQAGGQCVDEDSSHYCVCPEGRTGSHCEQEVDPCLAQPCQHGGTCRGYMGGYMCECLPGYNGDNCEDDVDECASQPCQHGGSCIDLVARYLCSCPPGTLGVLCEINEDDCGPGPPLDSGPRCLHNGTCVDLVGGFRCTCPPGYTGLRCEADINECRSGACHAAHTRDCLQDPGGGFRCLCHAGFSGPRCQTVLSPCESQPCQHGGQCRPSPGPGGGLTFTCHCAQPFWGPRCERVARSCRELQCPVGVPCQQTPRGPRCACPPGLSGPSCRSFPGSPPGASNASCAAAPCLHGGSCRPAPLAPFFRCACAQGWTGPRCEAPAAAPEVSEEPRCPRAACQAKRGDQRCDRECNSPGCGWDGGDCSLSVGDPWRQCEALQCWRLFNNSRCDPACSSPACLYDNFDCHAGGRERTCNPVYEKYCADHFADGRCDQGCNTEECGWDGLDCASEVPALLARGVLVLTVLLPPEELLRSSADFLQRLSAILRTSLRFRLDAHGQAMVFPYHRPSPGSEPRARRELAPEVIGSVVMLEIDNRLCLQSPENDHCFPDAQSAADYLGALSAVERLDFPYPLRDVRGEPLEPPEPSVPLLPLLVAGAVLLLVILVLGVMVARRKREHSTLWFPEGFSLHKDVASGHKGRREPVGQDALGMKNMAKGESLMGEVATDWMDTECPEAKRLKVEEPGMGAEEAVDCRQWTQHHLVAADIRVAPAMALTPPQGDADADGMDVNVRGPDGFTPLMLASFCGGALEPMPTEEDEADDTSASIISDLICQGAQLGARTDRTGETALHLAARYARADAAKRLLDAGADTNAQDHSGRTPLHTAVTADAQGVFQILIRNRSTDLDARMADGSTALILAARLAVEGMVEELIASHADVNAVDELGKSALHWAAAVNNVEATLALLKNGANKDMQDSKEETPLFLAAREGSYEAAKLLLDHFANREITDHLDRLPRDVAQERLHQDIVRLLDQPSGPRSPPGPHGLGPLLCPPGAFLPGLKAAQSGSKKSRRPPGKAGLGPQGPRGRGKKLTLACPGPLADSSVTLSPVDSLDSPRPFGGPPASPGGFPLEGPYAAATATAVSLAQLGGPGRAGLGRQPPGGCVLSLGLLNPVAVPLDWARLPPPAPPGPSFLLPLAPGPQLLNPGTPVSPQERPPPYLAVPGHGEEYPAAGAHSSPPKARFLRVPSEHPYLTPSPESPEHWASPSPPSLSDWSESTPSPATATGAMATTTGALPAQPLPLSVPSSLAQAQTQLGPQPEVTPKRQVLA
Assay [20] is described as follows: small-molecule microarray binders of probe aEGFR, primary screen, biochemical, biotinylated probe, 635/667 nm fluorescence (AID 1097).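 Further: probe is a biotinylated anti-EGFR antibody binding compounds printed on slides; score combines fluorescence near 667 nm and signal to noise of each spot.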 The note with it: higher = more signal.

SMILES strings stand for the structures. Values joined by “and” are separate entries in the source; they are usually repeats but may differ in a detail not shown here. Identical values can stand only once. Active and inactive are the calls of the source.

In the case of `C=CCN(C(=O)C(c1cccs1)N(C(=O)/C=C\C(=O)O)C(C)(C)CO)c1ccc(OC)cc1` (stereo not given), the composite z-score in assay [1] was 0.865 and 0.636; in [2], -0.709 and 0.408; in [3], -0.204 and -0.158; in assay [4], -1.37 and -0.882; in assay [5] it was -0.907 and -1.48; in [6] it was 1.46 and 1.42. Besides, the composite z-score in [7] is 1.36 and 0.431; in assay [9], -0.337 and -0.451; in [10], -0.482 and -0.0645; in [11], -0.771 and -0.469; in assay [15] it was 2.03 and -0.628; in assay [17] it was 0.388 and -0.0519. The composite z-score in assay [18] is -1.23 and -1.8; in [19] it was -1.37 and -0.484; in [20] it was -0.24 and -0.151. For the same compound, the z-score in assay [8] was -0.447 (inactive) and 1.44 (inactive); in assay [12] it was -2.87 (inactive) and -2.15 (inactive); in assay [13], -2.09 (inactive) and -2.05 (inactive); in assay [14], -2.57 (inactive) and -1.07 (inactive); in [16], 3.5 (inactive) and 2.82 (inactive).

As to `COC(=O)C1=C(C)N(Cc2ccccc2)[C@]23O[C@](C(=O)OC)(C(=O)N2[C@@H]1c1ccccc1)[C@H]1C(=O)N(c2ccccc2)C(=O)[C@H]13`, the composite z-score in [1] was -0.387 and -0.343; in [2], 0.446 and 0.277; in [3], -0.0747 and 0.41; in assay [4], -0.116 and 0.883; in assay [5] it was 1.18 and 0.445; in [6], 0.288 and 0.212. Moreover, the composite z-score was 1.07 and 1.09 in assay [7]; 0.0931 and 0.64 in [9]; 0.192 and -0.0672 in assay [10]; 0.343 and -0.0383 in [11]; 1.14 and 0.69 in [15]; -0.0812 and -0.0245 in assay [17]. Besides, the composite z-score in assay [18] is 0.468 and 0.611; in assay [19] it was 0.649 and 1.11; in assay [20], 0.253 and 0.0534. Also, the z-score was -0.507 (inactive) and -0.154 (inactive) in [8]; 0.434 (inactive) and 0.397 (inactive) in [12]; -0.261 (inactive) and -0.858 (inactive) in assay [13]; -0.558 (inactive) and 0.264 (inactive) in assay [14]; 0.102 (inactive) and 0.185 (inactive) in assay [16].

Regarding `COC(=O)C1=C(C)N(Cc2ccccc2)C2=C(C(C)=O)C[C@@](O)(C(=O)OC)C(=O)N2[C@@H]1c1ccccc1`, the composite z-score in assay [1] was -0.335 and -0.244; in [2], 1.12 and -0.0954; in assay [3], -0.0005 and -0.118; in [4], 0.889 and 0.0839; in assay [5], 1.43 and 1.26; in [6], -0.119 and -0.159. Also, the composite z-score was 1.05 and 0.439 in assay [7]; 0.235 and 0.385 in [9]; -0.0994 and 0.21 in assay [10]; 1.55 and -0.0318 in assay [11]; 1.68 and 0.258 in assay [15]; -0.195 and -0.331 in assay [17]. Also, the composite z-score in assay [18] is 0.364 and 0.0733; in assay [19], 0.729 and -0.153; in assay [20], 0.0069 and -0.158. The z-score in [8] is -0.486 (inactive) and -0.75 (inactive); in assay [12] it was -0.762 (inactive) and -2.05 (inactive); in assay [13], -0.987 (inactive) and -1.63 (inactive); in [14], -1.32 (inactive) and -0.654 (inactive); in assay [16] it was 0.528 (inactive) and 0.524 (inactive).

In the case of `C=CC[C@@H](O)c1ccc(O)c2ccccc12`, the composite z-score in assay [1] is 0.16 and -0.247; in assay [2], 0.571 and 0.234; in assay [3], -0.0422 and -0.0676; in assay [4], 0.184 and 0.262; in assay [5], 0.116 and 0.328; in assay [6] it was 0.66 and 0.282. For the same compound, the composite z-score is 1.18 and 1.26 in assay [7]; 0.42 and 0.0926 in [9]; 0.72 and -0.0237 in assay [10]; 1.57 and 1.49 in assay [11]; 1.01 and 0.0783 in [15]; -0.0511 and -0.0812 in assay [17]. The composite z-score is 1.1 and 0.869 in [18]; 1.11 and 1.1 in [19]; 0.0153 and -0.0531 in [20]. The z-score was 0.0604 (inactive) and 1.27 (inactive) in assay [8]; -22 (active) and -23.3 (active) in assay [12]; -20 (active) and -20.4 (active) in assay [13]; 6.56 (inactive) and 5.68 (inactive) in assay [14]; 1.92 (inactive) and 0.416 (inactive) in [16].

Turning to `C=CCN(CCCC)C(=O)C1N(CCOCCO)C(=O)C2C(C(=O)O)C3C=CC21O3` (stereo not given), the composite z-score in assay [1] is 0.398 and 0.725; in assay [2], -1.98 and -0.776; in [3], -0.209 and -0.116; in assay [4], -1.13 and -0.467; in assay [5] it was -1.17 and -2.39; in [6], 1.64 and -0.729. The composite z-score in [7] is 1.61 and 1.51; in assay [9], -0.792 and -1.02; in assay [10], -0.169 and -0.306; in assay [11], -0.779 and -1.02; in assay [15] it was 2.94 and -0.643; in [17], -0.0065 and -0.291. The composite z-score in assay [18] is -2.5 and -2.13; in assay [19] it was -0.298 and -1.36; in [20], -0.326 and -0.314. For the same compound, the z-score in [8] is 0.75 (inactive) and 0.0827 (inactive); in [12], 0.784 (inactive) and 1.05 (inactive); in assay [13] it was 0.269 (inactive) and 0.777 (inactive); in assay [14], 1.11 (inactive) and 1.07 (inactive); in assay [16] it was 0.489 (inactive) and 0.0433 (inactive).

For the compound `CCCNC(=O)OC[C@H]1O[C@H](CCON=C(C)CCC(=O)OC[C@H]2O[C@H](C#Cc3ccccc3)C=C[C@@H]2Oc2ccc(C)cc2)C=C[C@@H]1Oc1ccc(OC)cc1`, the composite z-score is 0.0836 in assay [1]; -0.115 in assay [2]; -0.124 in [3]; -0.187 in assay [4]; -0.0132 in assay [5]; -0.21 in [6]. For the same compound, the composite z-score in assay [7] was -0.861; in assay [9], -0.244; in [10], 1.27; in assay [11] it was -0.164; in assay [15], -0.575; in assay [17], -0.251. The composite z-score in [18] was -0.346; in assay [19] it was -0.574; in assay [20] it was -0.12. For the same compound, the z-score in assay [8] was 0.751 (inactive); in assay [12] it was -0.142 (inactive); in [13] it was -0.0152 (inactive); in [14], 0.794 (inactive); in assay [16], 0.165 (inactive).
